# What was measured:
# [1] = biological target: Sphingosine kinase 1 (Homo sapiens) (UniProt Q9NYA1); conditions: at 1 µM;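 also: mean SPHK1 inhibition value reported from the GSK PKIS kinase panel screen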
# [2] = biological target: T1, Sphingosine kinase 2 (Homo sapiens) (UniProt Q9NRA0); conditions: at 0.1 µM
# T1 sequence (whole entry): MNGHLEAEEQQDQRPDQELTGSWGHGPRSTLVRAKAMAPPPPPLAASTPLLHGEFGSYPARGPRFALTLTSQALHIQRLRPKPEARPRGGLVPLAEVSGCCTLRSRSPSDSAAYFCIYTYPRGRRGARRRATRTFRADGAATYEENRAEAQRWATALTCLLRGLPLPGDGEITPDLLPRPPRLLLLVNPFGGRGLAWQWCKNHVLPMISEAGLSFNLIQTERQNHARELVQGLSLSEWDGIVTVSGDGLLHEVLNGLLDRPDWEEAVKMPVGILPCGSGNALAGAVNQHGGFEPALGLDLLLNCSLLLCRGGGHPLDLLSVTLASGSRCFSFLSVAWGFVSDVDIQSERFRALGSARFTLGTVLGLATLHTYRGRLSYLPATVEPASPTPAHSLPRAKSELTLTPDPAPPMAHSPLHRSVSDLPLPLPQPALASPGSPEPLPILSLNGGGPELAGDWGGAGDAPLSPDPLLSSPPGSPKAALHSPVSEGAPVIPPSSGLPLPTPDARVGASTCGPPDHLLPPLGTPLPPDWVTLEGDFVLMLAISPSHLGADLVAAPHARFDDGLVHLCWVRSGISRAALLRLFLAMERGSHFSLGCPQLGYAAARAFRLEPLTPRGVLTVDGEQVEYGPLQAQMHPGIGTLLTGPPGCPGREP
# [3] = biological target: T1, Sphingosine kinase 2 (Homo sapiens); conditions: at 1 µM
# [4] = biological target: Casein kinase II subunit alpha (Homo sapiens) (UniProt P68400); conditions: at 0.1 µM
# Sequence of Casein kinase II subunit alpha (Homo sapiens) (P68400 whole entry, looked up): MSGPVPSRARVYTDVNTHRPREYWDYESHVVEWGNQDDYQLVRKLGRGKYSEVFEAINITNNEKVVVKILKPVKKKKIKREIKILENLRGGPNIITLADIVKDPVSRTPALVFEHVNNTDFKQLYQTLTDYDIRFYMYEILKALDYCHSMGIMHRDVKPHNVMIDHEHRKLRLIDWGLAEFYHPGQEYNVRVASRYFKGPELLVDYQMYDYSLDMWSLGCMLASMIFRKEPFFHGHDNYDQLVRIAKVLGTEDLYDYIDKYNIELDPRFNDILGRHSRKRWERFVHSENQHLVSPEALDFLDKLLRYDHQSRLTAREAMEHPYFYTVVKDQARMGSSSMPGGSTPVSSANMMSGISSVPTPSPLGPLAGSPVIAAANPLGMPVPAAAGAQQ
# [5] = biological target: Casein kinase II subunit alpha (Homo sapiens) (UniProt P68400); conditions: at 1 µM
# [6] = biological target: T2, Inhibitor of nuclear factor kappa-B kinase subunit alpha (Homo sapiens) (UniProt O15111); conditions: at 0.1 µM
# T2 sequence (whole entry): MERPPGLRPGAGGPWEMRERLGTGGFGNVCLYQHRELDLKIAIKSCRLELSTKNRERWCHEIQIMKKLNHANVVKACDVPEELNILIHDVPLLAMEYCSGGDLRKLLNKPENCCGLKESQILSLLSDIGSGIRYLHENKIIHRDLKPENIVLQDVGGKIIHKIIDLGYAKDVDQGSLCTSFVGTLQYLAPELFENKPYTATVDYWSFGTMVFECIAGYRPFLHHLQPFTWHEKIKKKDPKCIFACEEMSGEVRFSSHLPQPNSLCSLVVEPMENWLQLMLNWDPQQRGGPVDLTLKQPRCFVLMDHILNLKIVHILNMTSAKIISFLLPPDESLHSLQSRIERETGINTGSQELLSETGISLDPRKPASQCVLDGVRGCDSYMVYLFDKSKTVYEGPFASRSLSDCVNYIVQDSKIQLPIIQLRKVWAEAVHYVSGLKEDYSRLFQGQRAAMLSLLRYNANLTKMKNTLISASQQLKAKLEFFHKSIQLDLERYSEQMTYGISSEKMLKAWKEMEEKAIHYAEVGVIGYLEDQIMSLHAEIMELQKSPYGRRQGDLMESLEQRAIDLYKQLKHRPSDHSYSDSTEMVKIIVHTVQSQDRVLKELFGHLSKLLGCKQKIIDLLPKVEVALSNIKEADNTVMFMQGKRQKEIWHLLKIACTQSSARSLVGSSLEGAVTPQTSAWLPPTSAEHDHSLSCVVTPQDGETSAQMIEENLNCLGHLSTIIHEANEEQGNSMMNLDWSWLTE
# [7] = biological target: T2, Inhibitor of nuclear factor kappa-B kinase subunit alpha (Homo sapiens); conditions: at 1 µM
# [8] = biological target: T3, Inhibitor of nuclear factor kappa-B kinase subunit beta (Homo sapiens) (UniProt O14920); conditions: at 0.1 µM
# T3 sequence (whole entry): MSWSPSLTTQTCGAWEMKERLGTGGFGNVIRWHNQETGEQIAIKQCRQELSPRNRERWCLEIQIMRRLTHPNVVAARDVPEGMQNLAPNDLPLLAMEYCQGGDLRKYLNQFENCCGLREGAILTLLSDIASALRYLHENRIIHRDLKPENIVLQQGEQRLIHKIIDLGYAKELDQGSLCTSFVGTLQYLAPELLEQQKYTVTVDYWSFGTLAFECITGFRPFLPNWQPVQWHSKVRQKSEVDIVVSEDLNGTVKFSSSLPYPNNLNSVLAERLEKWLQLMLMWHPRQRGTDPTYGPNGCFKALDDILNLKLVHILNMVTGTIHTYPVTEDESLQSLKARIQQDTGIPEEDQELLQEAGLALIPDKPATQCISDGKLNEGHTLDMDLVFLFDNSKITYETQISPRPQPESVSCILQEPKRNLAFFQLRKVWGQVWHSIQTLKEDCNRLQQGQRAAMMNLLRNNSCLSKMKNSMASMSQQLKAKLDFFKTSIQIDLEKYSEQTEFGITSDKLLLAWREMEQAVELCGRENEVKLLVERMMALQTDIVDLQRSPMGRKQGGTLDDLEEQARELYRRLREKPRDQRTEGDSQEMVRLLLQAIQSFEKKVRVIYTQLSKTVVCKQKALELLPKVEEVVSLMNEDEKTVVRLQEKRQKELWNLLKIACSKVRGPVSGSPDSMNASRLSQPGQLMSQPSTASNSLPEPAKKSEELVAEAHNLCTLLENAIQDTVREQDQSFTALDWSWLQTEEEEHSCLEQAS
# [9] = biological target: T3, Inhibitor of nuclear factor kappa-B kinase subunit beta (Homo sapiens); conditions: at 1 µM
# [10] = biological target: T4, Inhibitor of nuclear factor kappa-B kinase subunit epsilon (Homo sapiens) (UniProt Q14164); conditions: at 0.1 µM
# T4 sequence (whole entry): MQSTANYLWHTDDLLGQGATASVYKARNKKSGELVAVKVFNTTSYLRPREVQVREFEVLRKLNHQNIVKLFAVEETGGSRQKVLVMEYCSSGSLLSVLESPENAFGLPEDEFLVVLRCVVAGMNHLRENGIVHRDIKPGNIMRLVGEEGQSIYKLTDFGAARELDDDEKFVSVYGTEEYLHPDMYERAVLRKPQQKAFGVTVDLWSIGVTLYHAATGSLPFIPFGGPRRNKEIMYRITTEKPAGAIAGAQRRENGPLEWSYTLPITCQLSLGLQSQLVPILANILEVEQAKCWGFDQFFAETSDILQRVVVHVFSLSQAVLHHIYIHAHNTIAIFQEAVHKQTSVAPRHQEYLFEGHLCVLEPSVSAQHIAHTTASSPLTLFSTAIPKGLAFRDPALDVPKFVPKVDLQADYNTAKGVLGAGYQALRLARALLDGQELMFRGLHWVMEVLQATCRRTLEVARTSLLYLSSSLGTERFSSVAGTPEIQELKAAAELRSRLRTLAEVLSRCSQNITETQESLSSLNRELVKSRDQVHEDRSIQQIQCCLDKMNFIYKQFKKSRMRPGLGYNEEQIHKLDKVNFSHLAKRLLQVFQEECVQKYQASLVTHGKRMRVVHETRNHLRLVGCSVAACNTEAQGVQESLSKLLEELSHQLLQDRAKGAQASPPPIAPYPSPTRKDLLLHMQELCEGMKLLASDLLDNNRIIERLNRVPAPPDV
# [11] = biological target: T4, Inhibitor of nuclear factor kappa-B kinase subunit epsilon (Homo sapiens); conditions: at 1 µM
# [12] = biological target: T5, Serine/threonine-protein kinase Nek1 (Homo sapiens) (UniProt Q96PY6); conditions: at 0.1 µM
# T5 sequence (whole entry): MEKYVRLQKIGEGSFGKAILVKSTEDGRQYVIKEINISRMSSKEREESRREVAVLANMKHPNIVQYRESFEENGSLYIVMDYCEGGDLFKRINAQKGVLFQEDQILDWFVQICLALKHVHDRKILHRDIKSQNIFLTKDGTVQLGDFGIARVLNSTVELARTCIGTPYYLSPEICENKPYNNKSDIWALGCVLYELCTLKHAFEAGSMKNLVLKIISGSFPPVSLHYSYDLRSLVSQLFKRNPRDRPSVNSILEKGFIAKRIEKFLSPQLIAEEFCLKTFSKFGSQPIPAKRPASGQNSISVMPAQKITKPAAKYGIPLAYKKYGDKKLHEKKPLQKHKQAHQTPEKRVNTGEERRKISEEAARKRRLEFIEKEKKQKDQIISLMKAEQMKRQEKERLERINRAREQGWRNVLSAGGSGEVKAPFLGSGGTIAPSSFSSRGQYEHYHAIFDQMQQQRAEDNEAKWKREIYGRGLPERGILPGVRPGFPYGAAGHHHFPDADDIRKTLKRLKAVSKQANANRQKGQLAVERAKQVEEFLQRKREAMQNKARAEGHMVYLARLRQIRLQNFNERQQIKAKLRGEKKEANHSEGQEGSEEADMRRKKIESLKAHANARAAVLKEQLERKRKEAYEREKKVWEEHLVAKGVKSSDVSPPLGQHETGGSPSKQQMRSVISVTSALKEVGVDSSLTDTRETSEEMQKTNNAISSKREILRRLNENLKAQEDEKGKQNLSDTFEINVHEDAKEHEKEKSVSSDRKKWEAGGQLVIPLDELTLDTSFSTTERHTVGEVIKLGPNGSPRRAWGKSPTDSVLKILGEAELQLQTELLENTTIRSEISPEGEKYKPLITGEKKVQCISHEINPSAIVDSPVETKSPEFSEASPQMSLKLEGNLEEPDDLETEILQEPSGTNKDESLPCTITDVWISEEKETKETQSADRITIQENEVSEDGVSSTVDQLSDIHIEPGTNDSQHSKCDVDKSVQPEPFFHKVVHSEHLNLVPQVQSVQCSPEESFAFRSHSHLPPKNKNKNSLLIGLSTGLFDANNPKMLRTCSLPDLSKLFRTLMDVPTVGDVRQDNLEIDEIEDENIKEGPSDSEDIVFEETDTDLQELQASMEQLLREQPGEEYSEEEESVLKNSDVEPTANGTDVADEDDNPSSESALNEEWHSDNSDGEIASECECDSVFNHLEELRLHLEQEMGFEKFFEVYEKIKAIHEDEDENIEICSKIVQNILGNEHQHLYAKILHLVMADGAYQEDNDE
# [13] = biological target: T5, Serine/threonine-protein kinase Nek1 (Homo sapiens); conditions: at 1 µM
# [14] = biological target: T6, Serine/threonine-protein kinase Nek2 (Homo sapiens) (UniProt P51955); conditions: at 0.1 µM
# T6 sequence (whole entry): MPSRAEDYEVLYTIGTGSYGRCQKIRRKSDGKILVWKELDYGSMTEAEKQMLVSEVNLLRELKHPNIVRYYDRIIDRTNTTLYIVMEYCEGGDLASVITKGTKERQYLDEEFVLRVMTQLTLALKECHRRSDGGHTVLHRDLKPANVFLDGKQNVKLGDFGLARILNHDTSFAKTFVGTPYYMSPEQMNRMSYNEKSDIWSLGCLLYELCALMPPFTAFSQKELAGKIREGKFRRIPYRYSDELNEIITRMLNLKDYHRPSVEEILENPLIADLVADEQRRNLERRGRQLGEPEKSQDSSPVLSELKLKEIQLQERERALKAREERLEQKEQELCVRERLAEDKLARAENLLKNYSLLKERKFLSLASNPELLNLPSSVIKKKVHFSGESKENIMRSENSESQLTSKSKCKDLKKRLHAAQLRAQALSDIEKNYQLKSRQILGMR
# [15] = biological target: T6, Serine/threonine-protein kinase Nek2 (Homo sapiens); conditions: at 1 µM
# [16] = biological target: Serine/threonine-protein kinase Nek6 (Homo sapiens) (UniProt Q9HC98); conditions: at 0.1 µM
# Sequence of Serine/threonine-protein kinase Nek6 (Homo sapiens) (Q9HC98 whole entry): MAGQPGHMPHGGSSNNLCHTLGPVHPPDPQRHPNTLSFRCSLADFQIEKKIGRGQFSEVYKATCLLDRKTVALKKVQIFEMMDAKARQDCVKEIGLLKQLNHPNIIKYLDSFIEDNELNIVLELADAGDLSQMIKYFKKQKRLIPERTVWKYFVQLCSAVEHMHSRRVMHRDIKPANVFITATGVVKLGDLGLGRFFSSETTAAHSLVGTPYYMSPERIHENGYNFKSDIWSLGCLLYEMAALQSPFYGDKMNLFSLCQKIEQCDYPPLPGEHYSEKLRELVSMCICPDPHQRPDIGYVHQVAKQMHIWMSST
# [17] = biological target: Serine/threonine-protein kinase Nek6 (Homo sapiens) (UniProt Q9HC98); conditions: at 1 µM
# [18] = biological target: Serine/threonine-protein kinase Nek7 (Homo sapiens) (UniProt Q8TDX7); conditions: at 0.1 µM
# Sequence of Serine/threonine-protein kinase Nek7 (Homo sapiens) (Q8TDX7 whole entry, looked up): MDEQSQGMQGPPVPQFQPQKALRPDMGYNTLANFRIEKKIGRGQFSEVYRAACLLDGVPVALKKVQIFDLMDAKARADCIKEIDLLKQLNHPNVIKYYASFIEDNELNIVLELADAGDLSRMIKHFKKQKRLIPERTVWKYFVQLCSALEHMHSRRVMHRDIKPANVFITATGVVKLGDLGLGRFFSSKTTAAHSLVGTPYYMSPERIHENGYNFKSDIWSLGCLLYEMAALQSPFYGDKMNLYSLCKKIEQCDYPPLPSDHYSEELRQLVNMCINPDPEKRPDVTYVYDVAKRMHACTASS
# [19] = biological target: Serine/threonine-protein kinase Nek7 (Homo sapiens) (UniProt Q8TDX7); conditions: at 1 µM
# [20] = biological target: T7, Serine/threonine-protein kinase Nek9 (Homo sapiens) (UniProt Q8TD19); conditions: at 0.1 µM;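 also: reported value is the mean percent inhibition of NEK9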
# T7 sequence (whole entry): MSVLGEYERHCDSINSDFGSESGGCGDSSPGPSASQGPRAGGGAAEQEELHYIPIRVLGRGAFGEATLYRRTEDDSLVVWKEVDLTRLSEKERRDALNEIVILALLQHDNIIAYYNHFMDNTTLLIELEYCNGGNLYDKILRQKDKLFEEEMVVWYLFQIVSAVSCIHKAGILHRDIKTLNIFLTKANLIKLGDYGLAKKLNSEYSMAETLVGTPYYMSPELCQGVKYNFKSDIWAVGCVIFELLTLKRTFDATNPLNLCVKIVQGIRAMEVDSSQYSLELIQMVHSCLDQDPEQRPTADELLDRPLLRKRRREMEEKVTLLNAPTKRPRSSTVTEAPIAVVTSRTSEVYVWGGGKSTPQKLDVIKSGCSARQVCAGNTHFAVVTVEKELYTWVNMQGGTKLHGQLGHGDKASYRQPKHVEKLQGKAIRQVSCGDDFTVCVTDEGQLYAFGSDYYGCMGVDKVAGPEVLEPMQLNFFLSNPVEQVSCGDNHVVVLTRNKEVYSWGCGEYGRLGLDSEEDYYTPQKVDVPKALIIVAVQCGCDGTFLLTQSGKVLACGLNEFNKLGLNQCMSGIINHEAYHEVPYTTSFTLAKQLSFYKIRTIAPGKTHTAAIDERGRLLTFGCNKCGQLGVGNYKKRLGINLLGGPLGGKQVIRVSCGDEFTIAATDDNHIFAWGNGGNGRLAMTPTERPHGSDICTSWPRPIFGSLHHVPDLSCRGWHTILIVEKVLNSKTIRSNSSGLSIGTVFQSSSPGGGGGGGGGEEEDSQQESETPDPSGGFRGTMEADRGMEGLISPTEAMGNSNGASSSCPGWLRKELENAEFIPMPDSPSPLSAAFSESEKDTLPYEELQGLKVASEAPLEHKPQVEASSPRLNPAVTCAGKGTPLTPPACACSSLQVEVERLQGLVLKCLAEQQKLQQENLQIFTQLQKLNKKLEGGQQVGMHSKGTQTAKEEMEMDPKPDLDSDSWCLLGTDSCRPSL
# Sequence of Sphingosine kinase 1 (Homo sapiens) (Q9NYA1 whole entry): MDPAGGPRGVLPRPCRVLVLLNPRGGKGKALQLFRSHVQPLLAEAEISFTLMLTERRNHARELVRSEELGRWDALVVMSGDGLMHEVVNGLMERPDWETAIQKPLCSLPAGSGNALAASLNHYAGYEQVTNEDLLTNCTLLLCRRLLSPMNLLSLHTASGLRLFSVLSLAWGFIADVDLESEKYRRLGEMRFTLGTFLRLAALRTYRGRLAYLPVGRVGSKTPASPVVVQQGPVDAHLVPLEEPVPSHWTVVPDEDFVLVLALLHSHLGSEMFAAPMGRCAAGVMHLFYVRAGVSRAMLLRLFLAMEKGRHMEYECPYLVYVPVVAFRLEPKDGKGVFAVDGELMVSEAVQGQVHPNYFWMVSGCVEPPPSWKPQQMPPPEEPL
smiles,measurement,setting,value
CCS(=O)(=O)c1ccc(OC)c(Nc2ncc(-c3ccccc3Cl)o2)c1,inhibition,[1],-2.06%
same,inhibition,[2],0%
same,inhibition,[3],-1.74%
same,inhibition,[4],3.8%
same,inhibition,[5],23.3%
same,inhibition,[6],2.45%
same,inhibition,[7],3.42%
same,inhibition,[8],1.4%
same,inhibition,[9],-0.23%
same,inhibition,[10],3.21%
same,inhibition,[11],2.16%
same,inhibition,[12],0.72%
same,inhibition,[13],4.41%
same,inhibition,[14],0.42%
same,inhibition,[15],0.79%
same,inhibition,[16],1.4%
same,inhibition,[17],-2.46%
same,inhibition,[18],-0.08%
same,inhibition,[19],2.67%
same,inhibition,[20],4.12%

# From ChEMBL document CHEMBL1961873, “Compounds: GSK PKIS; Assays: Nanosyn kinase panel” (2012)
